# Measurements as given in PubChem BioAssay (EPA / NIEHS).
# Active and inactive are the calls of the source. Rule for the calls: active = hit-call score of the fitted dose curve at least 0.9, where 1 is the maximum; inactive = score below 0.9.
# Tests used:
# Conditions in all cases: mRNA level, 48 h; actives raise or lower the signal
# [1] = read-out: ABC Transporter (ABCC2), ABCC2 (gene 1244); assay: LTEA_HepaRG_ABCC2: Life Technologies and Expression Analysis (LTEA) Assay for ABC Transporter (ABCC2) using HepaRG (AID 2283464)
# Method in brief: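 After plating and 48 h culture, HepaRG medium is replaced with serum-free induction medium and chemicals are added (8 concentrations, max 100 uM, 0.5% DMSO) for 48 h. Total RNA then undergoes qRT-PCR for ABCC2 with housekeeping normalization.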
# [2] = read-out: Broad substrate specificity ATP-binding cassette transporter ABCG2 (Homo sapiens) (UniProt Q9UNQ0); assay: LTEA_HepaRG_ABCG2: Life Technologies and Expression Analysis (LTEA) Assay for ABC Transporter (ABCG2) using HepaRG (AID 2283465)
# Method in brief: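 Gene expression of ABCG2 in HepaRG liver cells is quantified by qRT-PCR following 48 h exposure across an eight-point series topping at 100 uM. Values come from bidirectional fitting relative to DMSO vehicle.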
# [3] = read-out: Peroxisomal acyl-coenzyme A oxidase 1 (ACOX1) gene, ACOX1 (gene 51); assay: LTEA_HepaRG_ACOX1: Life Technologies and Expression Analysis (LTEA) Assay for Peroxisomal acyl-coenzyme A oxidase 1 (ACOX1) gene using HepaRG (AID 2283467)
# Method in brief: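 Human HepaRG hepatic cultures, 48 h treatment with test chemicals up to 100 uM. ACOX1 expression read by qRT-PCR relative to 0.5% DMSO vehicle.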
# [4] = read-out: Alkaline Phosphatase, Placental (ALPP) gene, ALPP (gene 250); assay: LTEA_HepaRG_ALPP: Life Technologies and Expression Analysis (LTEA) Assay for Alkaline Phosphatase, Placental (ALPP) gene using HepaRG (AID 2283468);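 for AC50: differentiated human HepaRG liver cells in serum-free induction medium; ALPP transcript by TaqMan qRT-PCR normalized to ACTB GAPDH and POLR2A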
# Method in brief: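 Using human liver HepaRG cells, chemicals are tested in duplicate over 48 h at half-log concentrations topping at 100 uM; phenobarbital 1 mM serves as induction control. ALPP mRNA change by qRT-PCR, bidirectional fit against vehicle.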
# [5] = read-out: Bcl-2 (BAD) gene, BAD (gene 572); assay: LTEA_HepaRG_BAD: Life Technologies and Expression Analysis (LTEA) Assay for Bcl-2 (BAD) gene using HepaRG (AID 2283469)
# Method in brief: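 Activity values reflect up- or down-regulation of BAD mRNA in human HepaRG hepatic cells treated 48 h in serum-free medium, with eight-point half-log dosing capped at 100 uM and 0.5% DMSO vehicle.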
# [6] = read-out: Bcl-2 (BAX) gene, BAX (gene 581); assay: LTEA_HepaRG_BAX: Life Technologies and Expression Analysis (LTEA) Assay for Bcl-2 (BAX) gene using HepaRG (AID 2283470)
# Method in brief: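 Cells were thawed, plated for 48 h, moved to serum-free induction medium and dosed for 48 h (highest concentration 100 uM, half-log steps, 0.5% DMSO). Total RNA was then analysed for BAX expression by qRT-PCR.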
# [7] = read-out: adenosine kinase (ADK) gene, ADK (gene 132); assay: LTEA_HepaRG_ADK: Life Technologies and Expression Analysis (LTEA) Assay for adenosine kinase (ADK) gene using HepaRG (AID 2283471)
# Method in brief: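 Read-out is ADK transcript level measured by qRT-PCR and normalised to three housekeeping genes. Cells are human HepaRG, dosed for 48 h at up to 100 uM in 0.5% DMSO. Gain or loss of signal is fitted against DMSO controls.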
# [8] = read-out: Alpha-fetoprotein (AFP) gene, AFP (gene 174); assay: LTEA_HepaRG_AFP: Life Technologies and Expression Analysis (LTEA) Assay for Alpha-fetoprotein (AFP) gene using HepaRG (AID 2283472);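 for AC50: AFP transcript by TaqMan qRT-PCR normalized to ACTB GAPDH and POLR2A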
# Method in brief: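 Chemicals were tested on differentiated HepaRG cells for 48 hours at eight concentrations up to 100 uM, with 0.5% DMSO as vehicle. AFP expression was then quantified by qRT-PCR and analyzed for gain or loss relative to DMSO.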
# BCL2L11 (gene 10018) = assay: LTEA_HepaRG_BCL2L11: Life Technologies and Expression Analysis (LTEA) Assay for Bcl-2 (BCL2L11) gene using HepaRG (AID 2283473)
# Method in brief: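 Human hepatic HepaRG cultures are treated 48 h with test chemicals (maximum 100 uM, 0.5% DMSO vehicle). Expression of BCL2L11 is measured by qRT-PCR against ACTB, GAPDH and POLR2A, with activity in either direction scored relative to vehicle.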
# [9] = read-out: ATP-citrate lyase (ACLY), ACLY (gene 47); assay: LTEA_HepaRG_ACLY: Life Technologies and Expression Analysis (LTEA) Assay for ATP-citrate lyase (ACLY) using HepaRG (AID 2283466)
# Method in brief: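 ACLY expression changes in human HepaRG liver cells are quantified by qRT-PCR after 48 h exposure to test chemicals (maximum 100 uM, half-log steps). Values are fitted in both directions relative to 0.5% DMSO vehicle.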
# Broad substrate specificity ATP-binding cassette transporter ABCG2 (Homo sapiens), sequence (Q9UNQ0 whole entry, looked up): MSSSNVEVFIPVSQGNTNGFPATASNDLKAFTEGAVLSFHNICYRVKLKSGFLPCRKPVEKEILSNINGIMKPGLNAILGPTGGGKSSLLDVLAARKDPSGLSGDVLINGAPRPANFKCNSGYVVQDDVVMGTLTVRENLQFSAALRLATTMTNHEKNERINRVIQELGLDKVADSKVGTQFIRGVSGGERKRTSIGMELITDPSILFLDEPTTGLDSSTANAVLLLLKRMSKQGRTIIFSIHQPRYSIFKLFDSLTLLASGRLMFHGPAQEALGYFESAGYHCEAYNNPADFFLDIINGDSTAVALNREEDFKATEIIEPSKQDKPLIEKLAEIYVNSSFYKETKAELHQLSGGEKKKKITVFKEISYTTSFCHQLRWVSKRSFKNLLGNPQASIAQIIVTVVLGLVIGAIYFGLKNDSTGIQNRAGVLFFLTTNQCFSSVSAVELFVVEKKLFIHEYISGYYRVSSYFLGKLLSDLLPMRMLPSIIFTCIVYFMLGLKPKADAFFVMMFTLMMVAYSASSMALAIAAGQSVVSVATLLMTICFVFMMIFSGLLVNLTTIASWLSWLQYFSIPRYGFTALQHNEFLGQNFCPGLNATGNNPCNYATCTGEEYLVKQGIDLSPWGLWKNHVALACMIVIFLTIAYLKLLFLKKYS
SMILES,outcome [1],outcome [2],outcome [3],outcome [4],outcome [5],outcome [6],outcome [7],outcome [8],outcome (BCL2L11 (gene 10018)),outcome [9],AC50 [1],AC50 [2],AC50 [8],AC50 [4],AC50 [3],AC50 [7],AC50 [9]
CC(C)CCCCCCc1ccc(O)cc1,inactive,inactive,inactive,inactive,inactive,inactive,inactive,inactive,inactive,,,,,,,,
C#C[C@]1(O)CC[C@H]2[C@@H]3CCC4=CC(=O)CC[C@@H]4[C@H]3CC[C@@]21CC,inactive,inactive,inactive,inactive,,inactive,inactive,inactive,inactive,inactive,,,,,,,
C#CCOC(=O)[C@@H](C)Oc1ccc(Oc2ncc(Cl)cc2F)cc1,inactive,inactive,inactive,inactive,,inactive,inactive,inactive,inactive,inactive,,,,,,,
CCCOC(=O)NCCCN(C)C,inactive,inactive,inactive,inactive,,inactive,inactive,inactive,inactive,inactive,,,,,,,
CCOC(=O)C(C)Oc1ccc(Oc2nc3ccc(Cl)cc3o2)cc1 (stereo not drawn),inactive,inactive,inactive,inactive,,inactive,inactive,inactive,inactive,inactive,,,,,,,
CCOC(=O)C(C)Oc1ccc(Oc2cnc3cc(Cl)ccc3n2)cc1 (stereo not drawn),inactive,inactive,inactive,inactive,,inactive,inactive,inactive,inactive,inactive,,,,,,,
CCN(Cc1c(F)cccc1Cl)c1c([N+](=O)[O-])cc(C(F)(F)F)cc1[N+](=O)[O-],,,inactive,inactive,,inactive,inactive,,inactive,inactive,50 µM (active),20.3 µM (active),50 µM (active),,,,
c1ccc2[nH]c(-c3cscn3)nc2c1,inactive,,inactive,inactive,,inactive,inactive,inactive,inactive,inactive,,9.92 µM (active),,,,,
CCCN(CCC)c1c([N+](=O)[O-])cc(C(F)(F)F)c(N)c1[N+](=O)[O-],,inactive,inactive,inactive,,inactive,inactive,,inactive,inactive,25.4 µM (active),,34.4 µM (active),,,,
CCCN(CCC)C(=O)SCC,inactive,inactive,inactive,inactive,,inactive,inactive,inactive,inactive,inactive,,,,,,,
CCNc1nc(N)nc(Cl)n1,inactive,inactive,inactive,inactive,,inactive,inactive,inactive,inactive,inactive,,,,,,,
CCCCOC(=O)[C@@H](C)Oc1ccc(Oc2ccc(C(F)(F)F)cn2)cc1,inactive,inactive,inactive,inactive,,inactive,inactive,inactive,inactive,inactive,,,,,,,
N#CSCSc1nc2ccccc2s1,inactive,inactive,inactive,,,inactive,inactive,inactive,inactive,inactive,,,,40.3 µM (active),,,
c1ccc(Nc2ccccc2)cc1,inactive,,inactive,inactive,inactive,inactive,inactive,inactive,inactive,inactive,,,,,,,
O=C(c1ccc(O)cc1O)c1ccc(O)cc1O,inactive,inactive,inactive,inactive,,inactive,inactive,inactive,inactive,inactive,,,,,,,
CC(=O)S[C@@H]1CC2=CC(=O)CC[C@]2(C)[C@H]2CC[C@@]3(C)[C@@H](CC[C@@]34CCC(=O)O4)[C@H]12,inactive,inactive,,inactive,,inactive,,,inactive,inactive,,,43.4 µM (active),,50 µM (active),50 µM (active),
S=C([S-])NCCNC(=S)[S-].[Mn+2],,inactive,,inactive,,inactive,,,inactive,,2.87 µM (active),,3.16 µM (active),,2.64 µM (active),0.628 µM (active),0.871 µM (active)
COC(=O)CSc1cc(N=c2sc(=O)n3n2CCCC3)c(F)cc1Cl,,inactive,inactive,inactive,,inactive,inactive,inactive,inactive,inactive,50 µM (active),,,,,,
CCN(CC)C(=O)c1cccc(C)c1,,inactive,inactive,inactive,,inactive,inactive,inactive,inactive,inactive,21.5 µM (active),,,,,,
CN(C)C(=O)Nc1ccc(Cl)c(Cl)c1,inactive,,inactive,inactive,,inactive,inactive,,inactive,inactive,,36.4 µM (active),50 µM (active),,,,
CCSC(=O)N(CC(C)C)CC(C)C,inactive,inactive,inactive,inactive,,inactive,inactive,inactive,inactive,inactive,,,,,,,
CC1(C)C(C=C(Cl)Cl)C1C(=O)OCc1cccc(Oc2ccccc2)c1 (stereo not drawn),inactive,inactive,inactive,inactive,,inactive,inactive,inactive,inactive,inactive,,,,,,,
CCCCC(CC)CN1C(=O)C2C3C=CC(C3)C2C1=O (stereo not drawn),inactive,,inactive,,,inactive,inactive,,inactive,,,13.2 µM (active),50 µM (active),65.4 µM (active),,,73 µM (active)
CCCCCCC(C)OC(=O)COc1nc(F)c(Cl)c(N)c1Cl (stereo not drawn),inactive,inactive,inactive,inactive,,inactive,inactive,inactive,inactive,inactive,,,,,,,
N[C@@H](Cc1cc(I)c(Oc2ccc(O)c(I)c2)c(I)c1)C(=O)O,,,,inactive,,inactive,inactive,,inactive,inactive,7.94 µM (active),70.5 µM (active),40 µM (active),,7.94 µM (active),,
Oc1ccc(C(c2ccc(O)cc2)C(Cl)(Cl)Cl)cc1,,,,inactive,,inactive,,inactive,inactive,,83.1 µM (active),75.4 µM (active),,,85.5 µM (active),75.9 µM (active),78.5 µM (active)
CCCCC(CC)COC(=O)c1ccccc1C(=O)O (stereo not drawn),inactive,inactive,inactive,inactive,,inactive,inactive,inactive,inactive,inactive,,,,,,,
